Screening results deposited in PubChem BioAssay by National Center for Advancing Translational Sciences (NCATS).
VP16 counter = Gal4-VP16 reporter inhibition counter-screen; 3.5% of 310,000 active; Drosophila S2 Gal4-VP16 UAS-luciferase, luminescence, 20 h; AID 2546; Potency, µM (highest dose often 53.6 µM), most hits filed as inhibitors;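 also: Gal4-VP16 expression switched on by copper sulfate through the metallothionein promoter; nearly all actives have a fitted effect of over 50% in size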
SW480 rerep = DNA re-replication induction in SW480 cells; SW480 DNA re-replication, Hoechst DNA content imaging, 48 h; Potency, µM (doses to about 46.1 µM), usual class: activators; 1.8% of 340,000 active; also: nearly all actives have a fitted effect of over 55% in size
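250 cells/well; 23 nL cpd via pin tool; 48 hr, 37 C, 5% CO2; Hoechst 40 min; imager read of total nuclear intensity, ex 405/em 500-530 nm.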
RORg inh = inhibitors of mouse ROR gamma transcriptional activity | Drosophila S2 Gal4-RORgamma UAS-luciferase reporter, 20 h | 5.4% of 310,000 active | Potency, µM (highest dose often 53.6 µM), actives largely listed as inhibitors | P51450; also: nearly all actives have a fitted effect of over 60% in size
Target sequence (P51450 whole entry, looked up, the tested form may be a part): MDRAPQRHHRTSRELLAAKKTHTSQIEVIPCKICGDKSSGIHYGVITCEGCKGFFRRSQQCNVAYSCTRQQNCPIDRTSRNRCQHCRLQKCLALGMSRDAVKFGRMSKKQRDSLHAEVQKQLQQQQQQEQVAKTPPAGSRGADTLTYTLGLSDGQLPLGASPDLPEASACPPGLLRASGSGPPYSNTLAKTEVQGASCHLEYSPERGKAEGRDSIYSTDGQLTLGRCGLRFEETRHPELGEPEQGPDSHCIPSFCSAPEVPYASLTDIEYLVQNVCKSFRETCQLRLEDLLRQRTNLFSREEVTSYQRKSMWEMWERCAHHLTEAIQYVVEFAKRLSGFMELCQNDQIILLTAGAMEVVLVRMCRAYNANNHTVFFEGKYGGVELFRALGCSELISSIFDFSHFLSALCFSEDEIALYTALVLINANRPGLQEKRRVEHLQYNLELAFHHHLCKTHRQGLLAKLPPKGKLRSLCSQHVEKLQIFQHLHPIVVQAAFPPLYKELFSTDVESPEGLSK
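Read-out: Photinus luciferase luminescence; inhibitors lower reporter signal. Insect Schneider cells with Gal4-ROR gamma fusion under metallothionein promoter, UAS reporter; 700 uM final copper sulfate induction, 20 hr, ambient temperature.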
KB-3-1 tox = kills parental KB-3-1 adenocarcinoma cells; 1.4% of 400,000 active; KB-3-1 viability, CellTiter-Glo ATP luminescence, 72 h; Potency, µM (top dose mostly 46.1 µM), most hits filed as cytotoxic; AID 1347075; also: nearly all actives have a fitted effect of over 60% in size
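Parental KB-3-1 viability, qHTS format: 72 h compound exposure, 37 °C; CellTiter-Glo; media-only wells and DMSO plates as controls; concentration-effect fits on corrected data.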
MCF10A rereplic = induces DNA re-replication in MCF 10a normal breast cells; AID 624296; Potency, µM (highest dose often 46.1 µM), most hits filed as activators; 2.9% of 350,000 active; MCF 10A DNA re-replication, Hoechst nuclear intensity, 48 h; also: nearly all actives have a fitted effect of over 50% in size
KB-V1 cytotox = KB-V1 MDR subline cytotoxicity | KB-V1 MDR cells viability, CellTiter-Glo, 72 h | Potency, µM (titrated, usually from 46.1 µM), most hits filed as cytotoxic | 3.4% of 400,000 active | AID 1347076; also: nearly all actives have a fitted effect of over 60% in size
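KB-V1, DMEM (no phenol red) + 10% FBS; cpd pin-transferred, titration series; 72 h, 37 degrees C; CellTiter-Glo, luminescence. Data normalized, curve-fit.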
Large screens that a line does not name were inactive. Rows were chosen to be rich in hits. Some 10% of all compounds tested hit in one or more screens of this group. Calls follow the shape of the dose curve; as a rule, active = well fitted curve in the direction sought with a large enough effect; inconclusive = small, poorly fitted or top-dose-only effect, or another doubt; inactive = no such curve, though single readings can be large; an effect the other way counts as inactive or inconclusive.

CC(C)(C)C(=O)Nc1cccc(-c2nc3ccccc3c(=O)o2)c1	VP16 counter inconclusive, RORg inh 14µM, MCF10A rereplic inconclusive
CC(C)NC(=S)NCc1cccs1	SW480 rerep inconclusive, RORg inh inconclusive
Cc1cnc(NC(=O)c2cc3c(C)nn(-c4ccccc4)c3s2)s1	VP16 counter 1.1µM, SW480 rerep inconclusive, RORg inh 0.89µM
Cc1nn(-c2ccccc2)c2sc(C(=O)NNC(=O)COc3ccccc3)cc12	VP16 counter 10µM, RORg inh 7.1µM
Cc1ccc2cc(-c3noc(C(C)(C)C)n3)c(=O)[nH]c2c1	KB-V1 cytotox 18.4µM
O=[N+]([O-])c1ccc(S(=O)(=O)CC(CN2CCCCC2)N2CCCCC2)cc1 (stereo unspecified)	KB-V1 cytotox inconclusive
CCSc1ncc(Cl)c(C(=O)Nc2sc3c(c2C(=O)OC)CCCC3)n1	KB-V1 cytotox inconclusive (no result: VP16 counter, SW480 rerep, RORg inh, MCF10A rereplic)
COc1ccc(C2N=C(Nc3nc4ccccc4o3)NC3=C2C(=O)CC(C)(C)C3)cc1 (stereo unspecified)	KB-3-1 tox inconclusive (no result: VP16 counter, SW480 rerep, RORg inh, MCF10A rereplic)
COc1ccccc1C(=O)NCCC(=O)NCC(c1ccccc1)N(C)C (stereo unspecified)	RORg inh 11µM
Cc1ccc(S(=O)(=O)/N=C(\N)Nc2nc(C)c3ccc(C)cc3n2)cc1	none
Cc1ccc(NC(=O)CN(C)CC(=O)Nc2sc3c(c2C(N)=O)CCC3)cc1	VP16 counter inconclusive, RORg inh 16µM
CN(C)c1ccc(/C=C/c2cncc3ccccc23)cc1	none (no result: VP16 counter, SW480 rerep, RORg inh, MCF10A rereplic)
Clc1ccc2[nH]cc(-c3nnnn3-c3ccccc3)c2c1	VP16 counter inconclusive, RORg inh inconclusive, KB-3-1 tox 18µM, KB-V1 cytotox 16µM
O=C(Nc1cccc(F)c1)C1CCCN(c2cnccn2)C1 (stereo unspecified)	KB-V1 cytotox inconclusive
Cc1cccc(OCC(=O)Nc2ccc(O)c(-c3nc4ccccc4o3)c2)c1	none (no result: VP16 counter, SW480 rerep, RORg inh, MCF10A rereplic)
COc1ccc(-c2cc(C(=O)Nc3sc4c(c3C#N)CCCC4)no2)cc1OC	none (no result: VP16 counter, SW480 rerep, RORg inh, MCF10A rereplic)
Cc1ccc(S(=O)(=O)Nc2ccc(-c3ccc(N4CCCCCC4)nn3)cc2)c(C)c1	KB-V1 cytotox inconclusive (no result: VP16 counter, SW480 rerep, RORg inh, MCF10A rereplic)
O=C1CSC(=Nc2cccc(Cl)c2Cl)N1Cc1cccnc1	KB-V1 cytotox 16.4µM
Cc1cc(Br)cc2c(C(=O)NCC3CCCO3)cc(-c3cccs3)nc12 (stereo unspecified)	VP16 counter inconclusive, SW480 rerep inconclusive, RORg inh inconclusive, MCF10A rereplic 15µM (no result: KB-3-1 tox, KB-V1 cytotox)
CC(C)CNC(=S)NNC(=O)c1csc2c1CCCC2	VP16 counter inconclusive, RORg inh 7.1µM
c1ccc(Cn2nnc3c(N4CCCC4)ncnc32)cc1	KB-V1 cytotox 18.4µM
C=CCn1c(CCC(O)CCCCC)n[nH]c1=S (stereo unspecified)	RORg inh inconclusive, MCF10A rereplic inconclusive
CCOC(=O)c1sc2nc3c(SCCC(=O)O)cc(C(=O)c4cc(OC)ccc4O)cn3c(=O)c2c1C	SW480 rerep 2.6µM, RORg inh inconclusive, MCF10A rereplic inconclusive
CC#CC[N+](C)(C)CCCCCCCC	KB-3-1 tox 18µM
Cc1cc(/C=C2/C(=N)N3C(=NC2=O)SN=C3S(C)(=O)=O)c(C)n1-c1ccc(F)cc1	MCF10A rereplic 21µM
CC1CCc2c(C(=O)Nc3nccs3)csc2C1 (stereo unspecified)	VP16 counter 8.9µM, SW480 rerep inconclusive, RORg inh 3.5µM, KB-V1 cytotox inconclusive
Cc1cccc(/C=N/n2c(COc3ccccc3)n[nH]c2=S)c1	VP16 counter inconclusive, RORg inh 7.08µM, KB-V1 cytotox inconclusive
COc1ccccc1C=CC(=O)C=Cc1ccccc1OC	SW480 rerep 8.2µM, KB-3-1 tox inconclusive, MCF10A rereplic 3.26µM, KB-V1 cytotox inconclusive (no result: VP16 counter, RORg inh)
COc1ccc(OC)c(-c2nnc3n2N=C(c2ccc(OC(F)F)c(OCC4CC4)c2)CS3)c1	SW480 rerep inconclusive, KB-3-1 tox 5.8µM, MCF10A rereplic inconclusive, KB-V1 cytotox inconclusive (no result: VP16 counter, RORg inh)
O=C(NCc1cccc(C(F)(F)F)c1)C1C(=O)Nc2ccccc2C(=O)N1C1CCCC1 (stereo unspecified)	KB-V1 cytotox inconclusive (no result: VP16 counter, SW480 rerep, RORg inh, MCF10A rereplic)
COc1cccc(C(=O)N/N=C/c2ccc(OC)c(COc3ccccc3C(N)=O)c2)c1	SW480 rerep 16.4µM, RORg inh inconclusive, MCF10A rereplic inconclusive
O=C(N/N=C/c1ccc2c(c1)OCO2)c1cc(-c2ccccc2Cl)nc2ccccc12	RORg inh inconclusive, MCF10A rereplic inconclusive
O=C(O)c1ccc(-n2ccnc2)c([N+](=O)[O-])c1	KB-V1 cytotox inconclusive
O=C1CCCN2N=C(SCC(=O)Nc3ccc(OC(F)(F)F)cc3)SC2=N1	none
CCCn1c(=O)c(C(=O)Nc2ccccc2)c(O)c2ccccc21	VP16 counter inconclusive, KB-3-1 tox inconclusive, KB-V1 cytotox 23µM
COc1ccc(-c2nc(CS(=O)CC(=O)NCc3ccc4c(c3)OCO4)c(C)o2)cc1 (stereo unspecified)	RORg inh 11.2µM
O=C1c2cccc3c2[C@@H](CCC3)CN1[C@@H]1CN2CCC1CC2	none (no result: KB-3-1 tox, KB-V1 cytotox)
COc1ccccc1CN1CCCC2(CCN(C(=O)c3cccn3C)CC2)C1	none (no result: SW480 rerep, KB-3-1 tox, MCF10A rereplic, KB-V1 cytotox)
COc1ccc(CCNC(=O)C2CCN(Cc3nc(-c4cccc(Cl)c4)oc3C)CC2)cc1OC	KB-3-1 tox inconclusive, KB-V1 cytotox 3.3µM
COc1cc2c(cc1OC)CN(C(=O)/C=C/c1ccccc1[N+](=O)[O-])CC2	SW480 rerep 16µM, KB-3-1 tox inconclusive, MCF10A rereplic 13µM
Cc1ccc(S(=O)(=O)N(C)Cc2ccc(C(=O)N/N=C/c3ccc(OC(F)F)cc3OC(F)F)cc2)cc1	VP16 counter inconclusive, KB-3-1 tox inconclusive, KB-V1 cytotox 5.8µM
O=C(N/N=C/c1ccc(N2CCCCC2)o1)C(O)(c1ccccc1)c1ccccc1	VP16 counter 13µM, RORg inh 11µM, MCF10A rereplic inconclusive (no result: KB-3-1 tox, KB-V1 cytotox)
COc1ccc(-c2nnc3n2N=C(c2ccccc2)CS3)cc1OC	none (no result: SW480 rerep, KB-3-1 tox, MCF10A rereplic, KB-V1 cytotox)
Cc1onc(-c2ccccc2Cl)c1C(=O)NC(=S)Nc1ccc(C(C)(C)C)cc1	VP16 counter 13µM, RORg inh 7.9µM
COC(=O)NC(CC(C)=O)c1ccc(Cl)cc1 (stereo unspecified)	none (no result: SW480 rerep, KB-3-1 tox, MCF10A rereplic, KB-V1 cytotox)
CCc1n[nH]c(=S)n1/N=C/c1cc(Br)c(O)c(OC)c1	KB-V1 cytotox inconclusive
Cn1ccnc1SCC(=O)NC1CCCCC1	none
COc1ccc(/C=N/NC(=O)c2sc3nc(C)cc(C)c3c2N)cc1	SW480 rerep inconclusive, MCF10A rereplic 5.8µM
CCCS(=O)(=O)NC(=O)C1(C)CCN(C(=O)C2(c3ccc(Cl)cc3)CCCC2)C1 (stereo unspecified)	none (no result: VP16 counter, SW480 rerep, RORg inh, MCF10A rereplic)
O=C(Cc1cccs1)Nc1c(C(=O)Nc2ccc(F)cc2)oc2ccccc12	none (no result: VP16 counter, SW480 rerep, RORg inh, MCF10A rereplic)
CCn1ncc(/C=N\NC(=O)c2csc3ccccc23)c1C	VP16 counter inconclusive, SW480 rerep 12µM, RORg inh 10µM, KB-3-1 tox 6.5µM, MCF10A rereplic 10µM, KB-V1 cytotox inconclusive
